Here are results for 25 compounds from PubChem BioAssay (NCATS).

Each structure is given as a SMILES string. Results filed as inconclusive are left out. A call without a number means that no potency is given here. Active and inactive are the calls of the source. Unless noted, calls follow the shape of the dose curve; as a rule, active = well fitted curve in the direction sought with a large enough effect; inconclusive = small, poorly fitted or top-dose-only effect, or another doubt; inactive = no such curve, though single readings can be large; an effect the other way counts as inactive or inconclusive.

The target of assay [1] is Luciferin 4-monooxygenase (Photinus pyralis) (UniProt P08659). As to the kind of experiment: Biochemical firefly luciferase enzyme assay for NPC (AID 624030).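 Also: purified P. pyralis luciferase at 10 nM with luciferin and ATP substrate; series mostly up to about 59 µM; nearly all actives have a fitted effect of over 70% in size.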 In a few lines: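 Purified P. pyralis luciferase at 10 nM in 50 mM Tris Acetate (final), luminescence read within 5 minutes of enzyme addition to compounds. Activity normalised to PTC124 versus DMSO; concentration-response curves classed by r2, magnitude and activity.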

In assay [2] the target is Voltage-gated inwardly rectifying potassium channel KCNH2 (Homo sapiens) (UniProt Q12809). As to the kind of experiment: qHTS Assay for Small Molecule Inhibitors of the Human hERG Channel Activity (AID 588834).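 Also: top concentration of the series differs between compounds; lower thallium flux fluorescence means stronger hERG block; nearly all actives have a fitted effect of over 50% in size.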 In a few lines:
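hERG block measured as reduced thallium-dye (FluxOR) fluorescence after stimulation buffer addition, read over 2 min. Cells were hERG-BacMam-transduced U2OS exposed to compound ~10 min […]; concentration-response fitted with Hill equation for AC50.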
For orientation: qHTS replaces the single test concentration by a dilution series.

A short description of assay [3]: S16 Schwann cell viability assay (CellTiter-Glo assay) (AID 624031).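 Also: native untransfected S16 rat Schwann cells; series mostly up to about 58 µM; nearly all actives have a fitted effect of over 70% in size.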 In a few lines: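 Following overnight culture in 10% FBS DMEM, parental S16 rat Schwann cells are dosed for 24 h at 37 °C. Viability is read as CellTiter-Glo luminescence and expressed as % activity relative to DMSO (0%) and no-cell wells.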
In general terms: ATP-based viability assays read luminescence as a measure of living cells.

The nature of assay [4]: S16 Schwann cell PMP22 intronic element firefly luciferase assay (AID 624032). Also: nearly all actives have a fitted effect of over 30% in size. Also: potency is read from the fitted curve at half-maximal effect. In a few lines: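 Rat S16 Schwann cells stably carrying firefly luciferase driven by a PMP22 intronic element, in 10% FBS, treated 24 h at 37 C. ONE-Glo luminescence normalized to PTC124 control and DMSO (0%); curves classed by r2, magnitude and activity.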
A short description of assay [5]: qHTS assay for small molecule agonists of retinoid X receptor alpha signaling (AID 588544; calls by dose curve). The settings on record: HEK293T RXRa-UAS-bla, beta-lactamase reporter, 18 h; 530 nm emission.
Assay [6] deals with Retinoic acid receptor RXR-alpha (Homo sapiens) (UniProt P19793). Described as above.
In assay [7] the target is Thyroid hormone receptor beta (Homo sapiens) (UniProt P10828). Nature of the assay: qHTS assay for small molecule agonists of thyroid hormone receptor beta signaling (AID 588545; calls by dose curve). In a few lines:
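Stimulation of a TR-driven beta-lactamase reporter was quantified in GripTite HEK 293 cells. Compound series ran for 18 hrs; curves were normalized to T3 and DMSO controls and fitted to yield EC50.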

Assay [8] is described as follows: qHTS assay for small molecule antagonists of retinoid X receptor alpha signaling (AID 588546; active = well fitted inhibition curve with a large enough effect in the signal ratio, with a control signal flat, not every such curve was filed as active; the % refers to the signal ratio;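 also: cells stimulated with 9-cis-retinoic acid as agonist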). The settings on record: HEK293T RXRa-UAS-bla, beta-lactamase ratio, antagonist mode; measured here: W530 green channel, cytotoxicity proxy. In a few lines: (§1)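 Beta-lactamase reporter inhibition, read as CCF4 fluorescence ratio (ex 405, em 460/530 nm) after 2 h at RT. HEK293T UAS-bla cells, 2500/well, were stimulated with 9-cis-RA at 500 or 100 nM final alongside test compound for 18 h at 37 C.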

In assay [9] the target is Retinoic acid receptor RXR-alpha (Homo sapiens) (UniProt P19793). The assay is described as above. The settings on record: HEK293T RXRa-UAS-bla, beta-lactamase ratio, antagonist mode. Put shortly: as §1
The target of assay [10] is Thyroid hormone receptor beta (Homo sapiens) (UniProt P10828). Nature of the assay: qHTS assay for small molecule antagonists of thyroid hormone receptor beta signaling (AID 588547; active = well fitted inhibition curve with a large enough effect in the signal ratio, with a control signal flat, not every such curve was filed as active; the % refers to the signal ratio;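 also: cells stimulated with 0.4 nM T3 agonist during compound exposure; series mostly up to about 77 µM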). The following applies: TR-UAS-bla HEK293, beta-lactamase ratio, antagonist mode, 18 h. Put shortly:
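TR-UAS-bla GripTite HEK293 cells in 2% charcoal/dextran FBS medium; compounds 0.59 nM to 92 uM with T3 at 0.4nM final, 18 h at 37 C. Beta-lactamase read by CCF4 fluorescence (460/530 nm); Hill fits gave IC50 and efficacy.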

Thyroid hormone receptor beta (Homo sapiens), sequence (P10828 whole entry, looked up): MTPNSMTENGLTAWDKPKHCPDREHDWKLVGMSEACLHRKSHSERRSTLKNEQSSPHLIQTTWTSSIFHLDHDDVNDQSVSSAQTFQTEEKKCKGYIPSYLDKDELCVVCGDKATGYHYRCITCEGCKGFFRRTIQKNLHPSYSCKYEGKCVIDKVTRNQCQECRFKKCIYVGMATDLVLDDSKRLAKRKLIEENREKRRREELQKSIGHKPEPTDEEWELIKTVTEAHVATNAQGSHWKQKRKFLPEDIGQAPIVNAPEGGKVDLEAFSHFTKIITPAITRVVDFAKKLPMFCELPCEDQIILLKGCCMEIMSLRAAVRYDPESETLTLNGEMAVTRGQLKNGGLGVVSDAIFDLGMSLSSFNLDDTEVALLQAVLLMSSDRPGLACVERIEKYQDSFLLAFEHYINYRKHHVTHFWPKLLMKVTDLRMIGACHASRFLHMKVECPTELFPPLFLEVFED
Luciferin 4-monooxygenase (Photinus pyralis), sequence (P08659 whole entry, looked up): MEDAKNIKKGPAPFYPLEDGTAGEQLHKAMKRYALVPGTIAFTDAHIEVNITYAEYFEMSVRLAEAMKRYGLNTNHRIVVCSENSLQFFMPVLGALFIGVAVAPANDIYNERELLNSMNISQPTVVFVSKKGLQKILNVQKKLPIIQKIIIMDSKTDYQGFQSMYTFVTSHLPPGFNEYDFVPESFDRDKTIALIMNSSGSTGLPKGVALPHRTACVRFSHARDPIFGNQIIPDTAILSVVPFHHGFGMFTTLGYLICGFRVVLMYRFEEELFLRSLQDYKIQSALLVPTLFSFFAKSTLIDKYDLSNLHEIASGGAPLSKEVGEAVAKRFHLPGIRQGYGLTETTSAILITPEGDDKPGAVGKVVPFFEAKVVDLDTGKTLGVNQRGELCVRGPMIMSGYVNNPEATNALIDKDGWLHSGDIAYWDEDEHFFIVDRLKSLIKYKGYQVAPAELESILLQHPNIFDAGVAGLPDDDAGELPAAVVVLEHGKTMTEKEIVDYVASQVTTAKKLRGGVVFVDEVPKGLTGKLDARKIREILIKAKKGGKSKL
Retinoic acid receptor RXR-alpha (Homo sapiens), sequence (P19793 whole entry, looked up): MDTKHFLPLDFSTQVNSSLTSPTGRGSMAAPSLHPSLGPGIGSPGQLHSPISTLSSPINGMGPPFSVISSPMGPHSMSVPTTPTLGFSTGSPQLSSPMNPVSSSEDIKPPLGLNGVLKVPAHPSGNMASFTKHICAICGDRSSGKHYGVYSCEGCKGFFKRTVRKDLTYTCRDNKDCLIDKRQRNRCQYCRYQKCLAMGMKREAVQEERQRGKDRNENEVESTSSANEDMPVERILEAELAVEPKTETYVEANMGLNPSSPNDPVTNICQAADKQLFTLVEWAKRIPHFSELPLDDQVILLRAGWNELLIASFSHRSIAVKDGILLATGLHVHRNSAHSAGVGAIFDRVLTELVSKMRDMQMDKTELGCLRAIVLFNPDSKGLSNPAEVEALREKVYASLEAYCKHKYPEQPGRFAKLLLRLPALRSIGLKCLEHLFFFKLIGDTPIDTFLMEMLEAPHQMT
Voltage-gated inwardly rectifying potassium channel KCNH2 (Homo sapiens), sequence (Q12809 whole entry, looked up): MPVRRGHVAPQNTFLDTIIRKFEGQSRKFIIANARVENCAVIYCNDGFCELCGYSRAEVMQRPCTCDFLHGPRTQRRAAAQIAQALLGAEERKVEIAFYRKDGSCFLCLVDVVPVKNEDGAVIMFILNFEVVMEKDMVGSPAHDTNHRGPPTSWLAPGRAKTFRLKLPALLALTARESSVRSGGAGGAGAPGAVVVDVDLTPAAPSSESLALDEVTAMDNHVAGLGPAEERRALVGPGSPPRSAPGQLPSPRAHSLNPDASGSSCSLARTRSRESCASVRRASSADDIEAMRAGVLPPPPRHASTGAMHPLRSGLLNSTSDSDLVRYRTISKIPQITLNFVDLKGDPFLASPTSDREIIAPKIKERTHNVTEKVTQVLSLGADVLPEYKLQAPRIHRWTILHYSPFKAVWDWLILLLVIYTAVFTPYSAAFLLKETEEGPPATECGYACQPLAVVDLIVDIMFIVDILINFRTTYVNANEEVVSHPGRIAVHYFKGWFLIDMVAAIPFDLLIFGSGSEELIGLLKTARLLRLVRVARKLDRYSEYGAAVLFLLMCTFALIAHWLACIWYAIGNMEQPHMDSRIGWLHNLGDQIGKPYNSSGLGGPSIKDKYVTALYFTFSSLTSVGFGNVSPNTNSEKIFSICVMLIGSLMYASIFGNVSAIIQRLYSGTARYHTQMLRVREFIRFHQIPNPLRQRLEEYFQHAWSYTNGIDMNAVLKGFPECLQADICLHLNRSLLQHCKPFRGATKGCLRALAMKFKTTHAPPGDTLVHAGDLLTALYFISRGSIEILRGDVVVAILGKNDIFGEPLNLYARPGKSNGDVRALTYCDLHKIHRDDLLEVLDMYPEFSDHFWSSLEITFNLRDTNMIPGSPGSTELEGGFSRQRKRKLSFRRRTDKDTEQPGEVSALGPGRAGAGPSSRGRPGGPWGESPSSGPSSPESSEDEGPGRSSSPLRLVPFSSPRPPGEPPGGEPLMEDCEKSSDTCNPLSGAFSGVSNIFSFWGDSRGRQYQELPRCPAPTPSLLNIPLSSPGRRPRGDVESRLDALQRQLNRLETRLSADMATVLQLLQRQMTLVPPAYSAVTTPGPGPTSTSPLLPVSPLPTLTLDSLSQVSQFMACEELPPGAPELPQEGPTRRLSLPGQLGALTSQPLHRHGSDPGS

Regarding `CCC(C(=O)O)C1CCC(C)C(C(C)C(O)C(C)C(=O)C(CC)C2OC3(C=CC(O)[C@@]4(CC[C@](C)(C5CC[C@@](O)(CC)C(C)O5)O4)O3)C(C)CC2C)O1` (some centres undefined), the compound was classed as inactive in assay [1].

As for `COC1=C(OC)C(=O)C(CC=C(C)CCC=C(C)CCC=C(C)CCC=C(C)CCC=C(C)CCC=C(C)CCC=C(C)CCC=C(C)CCC=C(C)CCC=C(C)C)=C(C)C1=O`, the result in assay [1] was inactive.

Regarding `C[C@H]1C[C@H]2[C@@H]3CCC4=CC(=O)C=C[C@]4(C)[C@@H]3C(=O)C[C@]2(C)[C@@]1(O)C(=O)CO`, the call in assay [1] was inactive.

Consider `Nc1ccn(C2CO[C@H](CO)O2)c(=O)n1` (some centres undefined), for which, in assay [1], the compound was classed as inactive.

`N=c1ccn2c(n1)O[C@H]1[C@@H](O)[C@@H](CO)O[C@H]12`: the call in assay [2] was inactive.

Take `C#CCC(Cc1cnc2nc(N)nc(N)c2n1)c1ccc(C(=O)N[C@@H](CCC(=O)O)C(=O)O)cc1` (some centres undefined): the compound was classed as inactive in assay [1].

With `CC1(C)[C@H](O[C@H]2O[C@H](C(=O)O)[C@@H](O)[C@H](O)[C@H]2O[C@@H]2O[C@H](C(=O)O)[C@@H](O)[C@H](O)[C@H]2O)CC[C@@]2(C)[C@H]1CC[C@]1(C)[C@H]2C(=O)C=C2[C@H]3C[C@@](C)(C(=O)O)CC[C@]3(C)CC[C@]21C`, the result in assay [1] was inactive.

For the compound `OCC(O)C(O)C(O)CO` (centres undefined), the call in [1] and in assay [3] was inactive. Besides, the Potency entry in assay [4] is “inactive”.

For `N[C@H]1CN(c2c(F)cc3c(=O)c(C(=O)O)cn(C4C[C@@H]4F)c3c2Cl)CC12CC2` (some centres undefined), the compound was called inactive in [1].

For the compound `O=C1c2cccc(O)c2C(=O)c2c(O)cc(CO)cc21`, the max response in assay [5] was 11.8%; in [8], -0.0097%; in assay [9] it was 15.1% (inactive). For the same compound, the compound was classed as inactive in assay [6] and in assay [7]. Besides, in assay [10], the activity change % (negative = inhibition) is 26.1% (inactive).

On to `COc1ccc2c(c1OC)C(=O)OC2[C@H]1c2c(cc3c(c2OC)OCO3)CCN1C` (some centres undefined), for which the compound was classed as inactive in [1] and in assay [3]. For the same compound, the Potency entry in assay [4] was “inactive”.

Regarding `Cc1cc(O)c2c(c1)C(=O)c1cccc(O)c1C2=O`, the max response was 0.103% in assay [5], -3.99% in assay [8] and 11.5% (inactive) in [9]. The outcome in assay [6] and in [2] was inactive. The activity change % (negative = inhibition) in assay [10] is 3.18% (inactive).

In the case of `CCCCCCCCCCCCCCCC(=O)OC[C@@H](NC(=O)C(Cl)Cl)[C@H](O)c1ccc([N+](=O)[O-])cc1`, in [1], the compound was called inactive.

`COc1cccc2c1C(=O)c1c(O)c3c(c(O)c1C2=O)C[C@@](O)(C(=O)CO)C[C@@H]3O[C@H]1C[C@H](N)[C@H](OC2CCCCO2)[C@H](C)O1` (some centres undefined): in assay [3], the compound was called inactive. Further, the Potency entry in assay [4] is “inactive”.

Consider `O=C1c2c(O)cccc2[C@@H]([C@@H]2O[C@H](CO)[C@@H](O)[C@H](O)[C@H]2O)c2cc(CO)cc(O)c21`, for which the compound was classed as inactive in assay [1].

For the compound `CCCCCCCCCCCC(CC1OC(=O)C1CCCCCC)OC(=O)C(CC(C)C)NC=O` (centres undefined), the call in assay [1] was inactive. Further, the Potency in assay [4] is 7.21 µM (active).

Regarding `COc1ccc([C@@H]2CNC(=O)C2)cc1OC1CCCC1`, the result in [1] and in [3] was inactive.

For the compound `Nc1nc2c(c(=O)[nH]1)N(C=O)[C@H](CNc1ccc(C(=O)N[C@@H](CCC(=O)O)C(=O)O)cc1)CN2`, the call in assay [1] and in assay [3] was inactive. For the same compound, in assay [4], the Potency entry was “inactive”.

In the case of `CCCCCCCN(CC)CCCC(O)c1ccc(NS(C)(=O)=O)cc1` (centres undefined), the outcome in assay [1] was inactive.

For the compound `Cc1onc(-c2ccccc2)c1C(=O)N[C@@H]1C(=O)N2[C@@H](C(=O)O)C(C)(C)S[C@@H]12`, the call in assay [1] was inactive.

With `O=C(O)C(=O)Nc1cccc(C2=NN=N[N]2)c1`, in [1], the call was inactive.

Turning to `C[C@]12CC[C@@H]3c4ccc(O)cc4CC[C@H]3[C@H]1CC[C@H]2O`, the figures for the max response in assay [5], in [8] and in assay [9] were 14%, 6.57% and -12.2% (inactive), respectively. The outcome in assay [6] and in assay [7] was inactive. In addition, the activity change % (negative = inhibition) in assay [10] was -1.66% (inactive).

On to `OC[C@@H](O)[C@@H](O)[C@H](O)[C@@H](O)CO`, for which the max response is -9.11% in assay [5], -4.07% in [8] and -2% (inactive) in assay [9]. The outcome in assay [6] and in [7] was inactive. The activity change % (negative = inhibition) in assay [10] was 1.79% (inactive).

Regarding `Nc1ccn(C[C@@H](CO)OCP(=O)(O)O)c(=O)n1`, in [1], the call was inactive.

As to `CC(C=CC1=C(C)CCCC1(C)C)=CC=CC(C)=CC(=O)Nc1ccc(O)cc1`, the compound was classed as inactive in assay [7].
